# Laboratory results published in PubChem BioAssay AID2314 (National Center for Advancing Translational Sciences (NCATS), 2010).
# Hit rate of the full screen: of about 300,000 compounds, about 37,000 (12%) were called active. No stated cut-off is given here; in the data, active means max response mostly above about 13% (no sharp cut-off); inactive means mostly below about 14%. Many of the other results were omitted from the sample, so actives are more common in it than they were.
# Assay: Cycloheximide Counterscreen for Small Molecule Inhibitors of Shiga Toxin; further: read at 38.3 µM for the half of the compounds with a filed dose; 0% is about no effect
# Details: cell reporter, cycloheximide protein synthesis inhibition counterscreen; hits give high values
row,Compound,max response
1,CCCOC1CCCN(C(=O)c2cc(COc3cncc(Cl)c3)on2)C1 (stereo not drawn),40.2% (active)
2,O=C(NCc1ccccc1)c1onc(CSc2nc3ccccc3[nH]2)c1C(=O)NCc1ccccc1,-0.0609% (inactive)
3,COc1cccc(COc2ccc(N(C)S(=O)(=O)c3ccccc3)cc2)c1,-0.489% (inactive)
4,CCc1cc2c(=O)c(-c3ccc(F)cc3)c(C(F)(F)F)oc2cc1OCC(=O)O,-0.895% (inactive)
5,CC(C)C(NC(=O)c1ccc(Cl)cc1)C(=O)O (stereo not drawn),-2.96% (inactive)
6,CC(C)=NN1C(=O)c2ccccc2NC1(C)C,37.9% (active)
7,Cn1c(CNC(=O)C(C)(C)C)nc2ccccc21,-0.534% (inactive)
8,O=C(c1ccccc1)N1CCN(C(=O)N2CCCCC2)CC1,-3.32% (inactive)
9,Cc1c(CCC(=O)O)c(=O)oc2c(C)c(OCc3ccccc3Cl)ccc12,1.9% (inactive)
10,O=C(CSc1ncnc2c1oc1ccccc12)NC1CCCC1,13.3% (active)
11,COc1ccc(C(=O)CN(C(=O)c2ccc(Cl)cc2)N2C(=O)c3ccccc3C2=O)cc1,-2.08% (inactive)
12,Cc1ccc(C)c(NC(=O)c2ccc3nccnc3c2)c1,5.91% (inactive)
13,COc1ccccc1N1CCN(/N=C\C(Br)=C\c2ccccc2)CC1,21.4% (inactive)
14,CCC(C(=O)OCC(=O)Nc1c(Cl)cc(Cl)cc1Cl)c1ccccc1 (stereo not drawn),1.18% (inactive)
15,COc1ccc(OC)c(NC(=O)CSc2nc(-c3ccccc3)cc(=O)[nH]2)c1,-6.47% (inactive)
16,O=C(COC(=O)Cn1cnc2ccccc21)Nc1cccc2c1C(=O)c1ccccc1C2=O,-4.76% (inactive)
17,CC(=O)c1ccc(NC(=O)c2ccc3c(Cl)c4c(nc3c2)CCCC4)cc1,-0.107% (inactive)
18,CCn1c(=N)n(CC(=O)c2cccc(OC)c2)c2ccccc21,35.3% (active)
19,Cc1ccc(C(C)C)cc1OCC(=O)Nc1ccccc1N1CCCC1,-0.789% (inactive)
20,CN1C=CC=C/C1=C1\SC(=S)N(Cc2ccccc2)C1=O,3.74% (inactive)
21,COc1ccc(N(CC(=O)NCCSCc2cccc(Cl)c2)S(C)(=O)=O)cc1,10.3% (inactive)
22,Cc1cccc(NC(=S)NC23CN4CN(CN(C4)C2)C3)c1,0.709% (inactive)
23,CS(=O)(=O)N(CC(=O)Nc1ccc(F)cc1)C1CCCCC1,-2.39% (inactive)
24,CC(CCc1ccccc1)NC(=O)COC(=O)c1ccc(F)cc1 (stereo not drawn),-6.34% (inactive)

row,Compound,max response
1,Cc1ccc2ccc3c(c2n1)NS(=O)(=O)c1ccccc1-3,9.31% (inactive)
2,CC(C)Oc1ccc(/C=C(\NC(=O)/C=C/c2ccco2)C(=O)NCCc2nc3ccccc3[nH]2)cc1,5.81% (inactive)
3,COc1cccc(NC(=S)N(Cc2ccc(C)cc2)Cc2ccccn2)c1,0.648% (inactive)
4,O=C(Nc1cc(C(F)(F)F)ccc1Cl)c1cc(C2CC2)on1,-4.3% (inactive)
5,CC(C)c1ccc(NC(=S)NNc2ccc(Cl)c(C(=O)O)c2)cc1,38% (active)
6,OCCC#Cc1ccc(CN2CCN(Cc3ccsc3)C(CCO)C2)cc1 (stereo not drawn),11.5% (inactive)
7,C/C=C/c1ccc(OCC(O)CN2CCCCCCC2)c(OC)c1 (stereo not drawn),9.28% (inactive)
8,COc1ccc(C)cc1NC(=S)N1CCOCC1,-2.32% (inactive)
9,COC(=O)C1=C(C)N(C(C)c2ccccc2)C(=O)/C1=C\c1ccco1 (stereo not drawn),12.5% (inactive)
10,COc1cc(C(=O)NCc2ccncc2)cc(Br)c1OCc1ccccc1,-7.17% (inactive)
11,Cc1cccc(N2C(=O)SC(N(CC(=O)O)c3cccc(C)c3)C2=O)c1 (stereo not drawn),31.1% (active)
12,CC(=O)N1CCN(CC(=O)Nc2ccc(C)c(F)c2)CC1,-6.08% (inactive)
13,CCCCN1C(=O)C(C)=C(C)C1OCCc1ccc(OC)c(OC)c1 (stereo not drawn),-1.75% (inactive)
14,Cc1ccc(-n2c(-c3ccc(Cl)cc3)n[nH]c2=S)cc1,-1.99% (inactive)
15,CCNC(=S)Nc1cccc(Cl)c1C,-2.36% (inactive)
16,CCC(C)(C)NC(=O)C(c1ccc(O)cc1)N(Cc1ccco1)C(=O)CCC(=O)Nc1ccccn1 (stereo not drawn),13.8% (inactive)
17,COc1ccccc1N1CCN(c2ccc([N+](=O)[O-])nc2)CC1,12.7% (inactive)
18,CC(C)CNS(=O)(=O)c1ccc(OCC(=O)Nc2ccc3c(c2)OCO3)c(Cl)c1,5.31% (inactive)
19,S=C(Nc1cccc(Cl)c1)Nc1ccc2cn[nH]c2c1,24.8% (active)
20,Cc1ccc(C(=O)COc2cccc(NC(=O)c3ccco3)c2)cc1,4.03% (inactive)
21,CCn1cc(C(=O)N2CC(C)CC(C)C2)c(=O)c2cc(S(=O)(=O)N3CCCC3)ccc21 (stereo not drawn),-2.89% (inactive)
22,C[C@H](NC(=O)c1nc[nH]c1C(=O)NCC(=O)OC(C)(C)C)c1ccccc1,3.3% (inactive)
23,Cc1nnsc1C(=O)NCc1c(F)cccc1Cl,8.44% (inactive)
24,CC(=O)NC1=NN(C(C)=O)C(C)(c2ccc(C)cc2)S1 (stereo not drawn),-3.23% (inactive)

row,Compound,max response
1,O=C(Nc1ccccc1)c1ccc2nsnc2c1,29.1% (active)
2,O=C(OCC(=O)c1cccs1)C1=COCCO1,51.4% (active)
3,Cc1ccc(O)c(-c2cc(C(=O)NCc3ccccc3)[nH]n2)c1,11.1% (inactive)
4,CC(Sc1nc2cc(Cl)ccc2s1)C(=O)Nc1ccc2c(c1)OCO2 (stereo not drawn),29% (active)
5,CCCc1ccc(OCC(O)CN2CCN(C(=O)OCC)CC2)cc1 (stereo not drawn),-3.42% (inactive)
6,CCCCOC(=O)c1[nH]c(C)c(C(=O)OC)c1C,60.6% (active)
7,CCOc1ccc(-n2c(SCC(=O)Nc3ccc(OC)cc3)nc3sc4c(c3c2=O)CCN(C)C4)cc1,-3.77% (inactive)
8,COc1cccc(NC(=O)c2nn(-c3ccc(OC)cc3OC)c(=O)c3ccccc23)c1,-9.73% (inactive)
9,COc1cc2c(cc1OC)C(c1cccc([N+](=O)[O-])c1)=NCC2,-3.32% (inactive)
10,Cc1ccc(SCc2c(C(=O)N/N=C/c3cccnc3)nnn2-c2nonc2N)cc1,2.02% (inactive)
11,O=C(CSCc1ccc([N+](=O)[O-])cc1)Nc1cccc(C(=O)Nc2ccccc2C(=O)O)c1,-3.69% (inactive)
12,O=[N+]([O-])c1ccc(NC(=S)N2CCN(c3ccccn3)CC2)cc1,-3.35% (inactive)
13,Cc1csc(NC(=O)c2ccc(-c3ccc(Cl)cc3Cl)o2)n1,11.3% (inactive)
14,C/C(=N\NC(=O)Cc1ccc(Cl)cc1)c1ccccn1,-1.28% (inactive)
15,COC(=O)[C@H](Cc1ccccc1)NC(=O)[C@@H]1C[C@H]1[C@@H](NC(=O)OCc1ccccc1)c1ccccc1,-3.05% (inactive)
16,Cc1[nH]c2ccc(C(=O)N3CCN(C)CC3)cc2c1C,28% (active)
17,CCc1nnc(NC(=O)CSCc2cc(=O)n3cc(C)sc3n2)s1,1.44% (inactive)
18,O=C(Nc1ccc2nccnc2c1)c1ccco1,36.2% (active)
19,CC(NCc1ccccc1OC1CCCC1)c1ccccc1 (stereo not drawn),-1.87% (inactive)
20,COc1ccc(OC)c(Nc2nc3ccccc3n3cnnc23)c1,-2.88% (inactive)
21,O=C1/C(=C\c2cccnc2)CN(Cc2ccccc2)C/C1=C\c1cccnc1,7.45% (inactive)
22,CC(=O)c1ccc(NC(=O)c2cc(-c3cccs3)on2)cc1,16.4% (active)
23,CCOC(=O)CC1(NC(=O)c2cc(COc3cncc(Cl)c3)on2)CCCCC1,11.2% (active)
24,CSc1cccc(NC(=S)N(Cc2ccccc2)Cc2ccccn2)c1,7.83% (inactive)

row,Compound,max response
1,CCOC(=O)C1Sc2[nH]c(=O)sc2C(c2ccc(Cl)cc2)C1C(=O)OCC (stereo not drawn),-1.02% (inactive)
2,COc1cc(NC(=O)c2ccc(-c3csc(C)n3)cc2)c(OC)cc1Cl,-4.02% (inactive)
3,O=C1NC(Nc2nc3ccccc3s2)(C(F)(F)F)C(=O)N1C1CCCCC1 (stereo not drawn),0.879% (inactive)
4,CCOC(=O)N1CCN(C(=O)c2ccc3c(c2)N(Cc2ccc(C)cc2)CCS3)CC1,-0.464% (inactive)
5,COC(=O)c1ccccc1SC1CC(=O)N(c2cccc(C)c2)C1=O (stereo not drawn),-2.47% (inactive)
6,Cc1cccc(CS(=O)(=O)c2ncc(Cl)c(C(=O)Nc3ccc(F)cc3)n2)c1,30.3% (active)
7,CCS(=O)(=O)C1=NSC2=NC(=O)/C(=C\c3cc(C)n(-c4cccc(OC)c4)c3C)C(=N)N21,3.96% (inactive)
8,CC(Oc1ccc(F)cc1)C(=O)N1CCN(c2ncccn2)CC1 (stereo not drawn),-2.63% (inactive)
9,COc1ccccc1NC(=O)N1CCCC1C(=O)NCc1cccs1 (stereo not drawn),4.62% (inactive)
10,O=C1c2ccccc2NC(c2ccccn2)N1NS(=O)(=O)c1ccccc1 (stereo not drawn),3.3% (inactive)
11,COc1ccc(C(=O)NCCCN2CCOCC2)cc1Br,0.527% (inactive)
12,CCO[C@@H]1OC(C(=O)NCc2nc3ccccc3[nH]2)=C[C@H](C2CCCCC2)[C@H]1CCCO,-1.94% (inactive)
13,CN(c1ccccc1)S(=O)(=O)c1cc(C(=O)OCC(=O)N2CCN(C(=O)c3ccco3)CC2)ccc1Cl,-1.38% (inactive)
14,NC(=O)c1c(NC(=O)c2ccccc2)sc2c1CCCC2,31.6% (active)
15,O=c1c2c(-c3ccccc3)ccnc2[nH]n1-c1ccccc1,9.85% (inactive)
16,COCCCNc1nc2ccccc2nc1NS(=O)(=O)c1ccc(F)cc1,-1.37% (inactive)
17,COc1ccc(/C=C(\NC(=O)c2ccc(OCC(C)C)cc2)C(=O)OCc2ccco2)cc1,-1.98% (inactive)
18,O=C(NCc1ccccc1)C1=C[C@@H](C2CCCCC2)C[C@@H](OCc2ccc(CO)cc2)O1,-2.03% (inactive)
19,COc1ccc(C2NC(=O)c3ccccc3N2)cc1 (stereo not drawn),19.8% (active)
20,OCC1(Cc2ccccc2)CCN(Cc2cc3ccccc3o2)CC1,1.07% (inactive)
21,O=C(NCCCc1ccccc1)c1cc(COc2c(F)cccc2F)on1,31.8% (active)
